Structures are written as SMILES. Values joined by “and” are separate entries in the source; they are usually repeats but may differ in a detail not shown here. Identical values can stand only once. Inconclusive results are not listed. Active and inactive are the calls of the source. Calls come from the whole dose curve; as a rule, active = well fitted cell-killing curve with a large enough effect; inconclusive = small, poorly fitted or top-dose-only effect, or effect the other way; inactive = no such curve, though single readings can be large or run the other way.
Potency is the fitted concentration of half-maximal effect.

A short description of this assay: Quantitative High-Throughput drug screen in 47 multiple myeloma cell lines against the NCATS MIPE library collection: XG1_PLB cell viability assay (AID 1919866). Note: nearly all actives have a fitted effect of over 35% in size. To be noted: CellTiter-Glo ATP, 48 h; series mostly up to 45.8 µM. An excerpt: PI: Beverly A. Mock Ph.D.
Laboratory of Cancer Biology and Genetics,
Center for Cancer Research, National Cancer Institute,
National Institute of Health, Bethesda, Maryland
Drug resistance and disease progression are common in multiple myeloma (MM) patients, underscoring the need for new therapeutic combinations. […] We hypothesized that effective combinations would reduce MYC expression and enhance p16 activity. […] These preclinical data identify potentially useful drug combinations for evaluation in drug-resistant MM and reveal potential mechanisms of combined drug sensitivity.
Described herein is the primary MIPE qHTS used to cherrypick compounds. Validated compounds were then further tested for potential synergistic activiy.
[1] Peat TJ, Gaikwad SM, Dubois W, Gyabaah-Kessie N, Zhang S, Gorjifard S, Phyo Z, Andres M, Hughitt VK, Simpson RM, Miller MA, Girvin AT, Taylor A, Williams D, D'Antonio N, Zhang Y, Rajagopalan A, Flietner E, Wilson K, Zhang X, Shinn P, Klumpp-Thomas C, McKnight C, Itkin Z, Chen L, Kazandijian D, Zhang J, Michalowski AM, Simmons JK, Keats J, Thomas CJ, Mock BA. Drug combinations identified by high-throughput screening promote cell cycle transition and upregulate Smad pathways in myeloma. Cancer Lett. 2023 Aug 1;568:216284. doi: 10.1016/j.canlet.2023.216284. Epub 2023 Jun 24. PMID: 37356470; PMCID: PMC10408729.
SEQUENCE No. (e.g., 1, 2, 3, etc.); […] (e.g., Cells, Incubation, Reagent, etc.); VALUE and DESCRIPTION.
1; Cells; 5 uL; white, solid bottom 1536-well Greiner assay plate.
2; Compounds; 23 nL; Kalypsis pin tool (Wako USA) equipped with a 1536-well pin head to transfer to the assay plates.
3; Incubation; 48 hours; 37C incubation.
4; Reagent;5uL; CellTiter Glo (Promega).
5; Detector; 425V; Luminescence; Viewlux PerkinElmer.
NOTES (numbers refer to Sequence numbers above)
1. The cell-based screening methods employed in this study were like those previously published. Briefly, the corresponding myeloma cell lines were screened in 1,536-well plates with 500 cells, 5-uL per well for inhibition of cell viability (assessed by measuring ATP levels with CellTiterGlo).
2. NCATS MIPE 4.0 library of approved and investigational drugs were added using the Kalypsis pin tool. Wells treated with DMSO only for 100% viability and media only for 0% viability were used as controls.
3. The assay plates were covered and incubated for 48 hours in a 37C, 5% CO2 incubator with controlled humidity.
4. After 48 hours, CellTilter-GloTM luminescent substrate mix (Promega) reagent was added to the assay plate and plates we incubated for 5 min at room temperature.
5. Signal was measured as median relative luminescence units on a ViewLux (PerkinElmer) multiplate reader.
[1] Heske CM, Davis MI, Baumgart JT, Wilson K, Gormally MV, Chen L, Zhang X, Ceribelli M, Duveau DY, Guha R, Ferrer M, Arnaldez FI, Ji J, Tran HL, Zhang Y, Mendoza A, Helman LJ, Thomas CJ. Matrix Screen Identifies Synergistic Combination of PARP Inhibitors and Nicotinamide Phosphoribosyltransferase (NAMPT) Inhibitors in Ewing Sarcoma. Clin Cancer Res. 2017 Dec 1;23(23):7301-7311. doi: 10.1158/1078-0432.CCR-17-1121. Epub 2017 Sep 12. PMID: 28899971; PMCID: PMC6636827.
In general terms: Cellular ATP, detected with luciferase, serves as a proxy for viable cell number.
With `O=S(=O)(N=Cc1c(O)ccc2ccccc12)c1cccs1`, the Potency was 20.9 µM (active). Next, `Nc1nccc(-c2ccc3noc(-c4ccc(Cl)cc4)c3c2)n1`: 3.72 µM (active). To `CO[C@@H]1[C@H](N(C)C(=O)c2ccccc2)C[C@H]2O[C@]1(C)n1c3ccccc3c3c4c(c5c6ccccc6n2c5c31)C(=O)NC4` belongs 0.935 µM (active); to `Cc1cc(-c2ccc(CC(=O)Nc3ccc(-c4cccnc4)cc3)cc2)ccn1`, 18.7 µM (active); to `O=C1[C@H](Cc2ccc(O)cc2)N2C(=O)CCN(C(=O)NCc3ccccc3)[C@H]2CN1Cc1cccc2ccccc12`, 9.35 µM (active). Next, `NCCCC(N)(C(=O)O)C(F)F` (stereo not given): “inactive”; `CCCC(CCC)C(=O)O`: 20.9 µM (active); `O=C(C=Cc1ccc(/C=C/C(=O)Nc2ccc(C3=NCCN3)cc2)cc1)Nc1ccc(C2=NCCN2)cc1`: “inactive”.

With `N[C@@H]1CONC1=O`, the Potency result is “inactive”. Next, `COc1c(Cl)cc2c([nH]c3cnccc32)c1NC(=O)c1cccnc1C`: 0.372 µM (active). Next, `O=c1n(CCCN2CCN(c3cccc(Cl)c3)CC2)nc2ccccn12`: “inactive”; `Cc1ccccc1C(OCCN(C)C)c1ccccc1` (stereo not given): “inactive”; `Cn1cnc([N+](=O)[O-])c1Sc1ncnc2nc[nH]c12`: 5.26 µM (active). Next, `CNC(=O)c1ccc(C)c(-n2c(C)cc(OCc3ccc(F)cc3F)c(Br)c2=O)c1`: 6.62 µM (active).

As to `CCOC(=O)C1=C[C@]2(CC)CCCN3CCc4c(n1c1ccccc41)[C@@H]32`, the Potency is 6.62 µM (active). To `CCC(C)(C)C(=O)O[C@H]1C[C@@H](C)C=C2C=C[C@H](C)[C@H](CC[C@@H]3C[C@@H](O)CC(=O)O3)[C@H]21` belongs 9.35 µM (active); to `CC(C)C[C@H](NC(=O)[C@@H](O)[C@H](N)Cc1ccccc1)C(=O)O`, 20.9 µM (active). To `O=C1CCCC2=C1C(c1[nH]ncc1Cl)N=C(Nc1nc3ccccc3o1)N2` (stereo not given) belongs 2.96 µM (active); to `CC(C=CC1=C(C)CCCC1(C)C)=CC=CC(C)=CC(=O)O`, 1.87 µM (active) and 16.6 µM (active); to `CC(=O)Oc1ccccc1C(=O)O`, 5.26 µM (active).

Turning to `NC(N)=NC(=O)c1nc(Cl)c(N)nc1N`, the Potency was 8.33 µM (active). `COc1ccccc1[C@H](c1cccc2ccccc12)[C@@](C)(C#N)C(=O)N1CCC(c2cccc(C(F)(F)F)c2)CC1`: the Potency was 3.32 µM (active). Turning to `C[C@]12CC[C@H](O)CC1=CC[C@@H]1[C@H]2CC[C@]2(C)C(c3cccnc3)=CC[C@H]12`, the Potency is 3.23 µM (active). As to `COCC(=O)NCC=Cc1ccc2ncnc(Nc3ccc(Oc4ccc(C)nc4)c(C)c3)c2c1`, the Potency was 20.9 µM (active). Next, `Oc1ccc(C2CNCCc3c2cc(O)c(O)c3Cl)cc1` (stereo not given): “inactive”; `NC(=O)c1cnccn1`: “inactive”. Next, `N=c1nc(N2CCCCC2)cc(N)n1O`: 26.4 µM (active); `O=C(Nc1nc2ccccc2n1CCN1CCOCC1)c1cccc([N+](=O)[O-])c1`: 4.18 µM (active). Next, `Cc1cc(Nc2nc(N[C@@H](C)c3ncc(F)cn3)ncc2Cl)n[nH]1`: 2.64 µM (active); `Fc1ccc(Cl)cc1-c1nc(Nc2ccncc2)c2nccnc2n1`: “inactive”; `CC1(C)SCCN(S(=O)(=O)c2ccc(OCC#CCO)cc2)[C@@H]1C(=O)NO`: “inactive”.

For `O=c1[nH]cnc2[nH]ncc12`, the Potency entry was “inactive”.

Take `CC(c1cc2ccccc2s1)N(O)C(N)=O` (stereo not given): the Potency entry was “inactive”. Next, `COc1ccc2c3n(c(=NC(=O)c4cccnc4)nc2c1OC)CCN3`: 1.48 µM (active); `CCCc1nc2c(C)cc(-c3nc4ccccc4n3C)cc2n1Cc1ccc(-c2ccccc2C(=O)O)cc1`: 20.9 µM (active); `C[C@@H]1CN(Cc2ccc(F)cc2)[C@@H](C)CN1C(=O)c1cc2c(C(=O)C(=O)N(C)C)cn(C)c2cc1Cl`: 18.7 µM (active).

On to `Cc1cc2c(C(C)C)c(O)c(O)c(C=O)c2c(O)c1-c1c(C)cc2c(C(C)C)c(O)c(O)c(C=O)c2c1O`, for which the Potency was 8.33 µM (active). Next, `CN(C)c1ccc(Nc2nc(N)n(C(=O)c3c(F)cccc3F)n2)cc1`: 0.935 µM (active); `COc1ccc([C@@H]2CC(=O)c3c(O)cc(O[C@@H]4O[C@H](CO[C@@H]5O[C@@H](C)[C@H](O)[C@@H](O)[C@@H]5O)[C@@H](O)[C@H](O)[C@@H]4O)cc3O2)cc1O`: 4.18 µM (active); `COc1nc(-c2ccc3c(c2)OCO3)n(-c2ccc(NC(=O)CSc3ccccc3)cc2)n1`: “inactive”.

The values are drawn from PubChem BioAssay (NCATS).
